# Test results reported in paper PMC4336329 (PLoS ONE, 2015).
# Among all 310,000 compounds or so, about 2,200 (0.71%) showed an effect of 50% or more. The effect is printed as a negative number. Shown is part of a subset that was picked to be rich in strong results.
# Target: human ether-à-go-go-related gene (hERG) potassium channel (human, UniProt Q12809)
# Assay: primary screen, population patch clamp on CHO cells stably expressing hERG; higher = less effect of the substance
# Sequence of human ether-à-go-go-related gene (hERG) potassium channel (Q12809 whole entry, looked up): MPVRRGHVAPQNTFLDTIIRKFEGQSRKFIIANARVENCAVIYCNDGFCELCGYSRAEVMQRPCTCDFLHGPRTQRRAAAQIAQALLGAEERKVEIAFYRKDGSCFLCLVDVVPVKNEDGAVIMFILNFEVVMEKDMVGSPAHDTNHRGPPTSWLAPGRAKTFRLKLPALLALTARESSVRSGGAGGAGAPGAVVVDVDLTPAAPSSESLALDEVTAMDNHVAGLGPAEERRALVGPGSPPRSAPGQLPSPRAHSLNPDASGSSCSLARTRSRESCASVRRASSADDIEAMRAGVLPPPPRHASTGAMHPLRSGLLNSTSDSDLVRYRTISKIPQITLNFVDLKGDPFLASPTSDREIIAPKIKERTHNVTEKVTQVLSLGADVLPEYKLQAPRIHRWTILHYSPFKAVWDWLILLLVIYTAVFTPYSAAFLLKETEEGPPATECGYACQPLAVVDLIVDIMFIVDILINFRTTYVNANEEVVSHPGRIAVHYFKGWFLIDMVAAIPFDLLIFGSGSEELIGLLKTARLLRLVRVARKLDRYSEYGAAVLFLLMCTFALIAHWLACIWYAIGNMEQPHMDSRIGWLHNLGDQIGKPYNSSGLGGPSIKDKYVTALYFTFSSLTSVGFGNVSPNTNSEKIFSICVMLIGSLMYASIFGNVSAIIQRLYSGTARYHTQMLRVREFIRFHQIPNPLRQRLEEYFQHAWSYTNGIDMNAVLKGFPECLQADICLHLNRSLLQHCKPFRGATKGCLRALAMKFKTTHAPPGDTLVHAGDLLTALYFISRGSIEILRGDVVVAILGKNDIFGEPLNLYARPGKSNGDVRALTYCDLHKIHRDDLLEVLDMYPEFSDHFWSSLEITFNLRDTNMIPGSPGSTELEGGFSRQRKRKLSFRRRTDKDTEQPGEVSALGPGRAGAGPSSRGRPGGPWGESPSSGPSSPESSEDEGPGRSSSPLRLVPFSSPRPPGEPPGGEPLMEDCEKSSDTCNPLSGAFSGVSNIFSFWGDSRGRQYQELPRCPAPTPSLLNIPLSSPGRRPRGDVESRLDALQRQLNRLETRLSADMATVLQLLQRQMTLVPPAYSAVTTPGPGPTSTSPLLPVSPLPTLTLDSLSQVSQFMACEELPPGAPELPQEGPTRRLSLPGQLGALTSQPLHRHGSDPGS
row,Compound,"hERG current change (%, negative = inhibition) at 1uM [%]"
1,COc1cc(CNCCc2ccccc2)ccc1OCc1ccc(Cl)nc1.Cl,-0.117
2,CCOc1ccc(CN2CCN(CC3=Cc4cccc(OC)c4OC3)CC2CCO)cc1 (stereo not drawn),-71.4
3,O=C(CCCC(=O)N1CCN(c2cccc(Cl)c2)CC1)c1ccccc1,1.83
4,COc1ccc(CC2(CO)CCN(C(C)Cc3ccc(Cl)cc3)CC2)cc1 (stereo not drawn),-80
5,CC1(c2ccc3ccccc3c2)NC(=O)N(CC(=O)Nc2ncccc2O)C1=O (stereo not drawn),14.4
6,CC(=O)N1CCc2cc(Br)cc(S(=O)(=O)N3CCc4ccccc43)c21,-1.76
7,CCOC(=O)c1c(NC(=O)CCS(=O)(=O)c2ccccc2)sc2c1CCN(C)C2.Cl,-9.18
8,CCOC(=O)C1(CCc2ccccc2)CCN(Cc2cccc3cnccc23)CC1,-4.67
9,CS(=O)(=O)Nc1ccc(Cc2noc(-c3ccc4[nH]cc(CCN)c4c3)n2)cc1.O,18.4
10,CC1=C(C(=O)NC2CC(C)(C)Cc3c2cnn3-c2cccc(F)c2)OCCO1 (stereo not drawn),-3.59
11,Cc1cc(F)c(F)c(C(=O)N2CCC(C)CC2)c1Cl,5.24
12,CN(C)[C@@H]1CCC[C@H]1OC(=O)C(c1ccccc1)c1ccccc1,-40.2
13,CC[n+]1c(/C=C2\C=C(C)CC(C)(C)C2)sc2ccccc21.[I-],-4.87
14,CSc1ccc(/C=C(\NC(=O)c2ccccc2)C(=O)NCCN2CCOCC2)cc1,-44.3
15,CCOC(=O)c1[nH]c2ccc(Br)cc2c1NC(=O)CCN1CCC(C)CC1,-36.9
16,CC1=NN(c2ccc(C(=O)O)cc2)C(=O)/C1=C/c1ccc(-c2ccccc2F)o1,15.2
17,COc1ccc(-c2cc(C(=O)N3CCN(c4ccccc4F)CC3)c3ccccc3n2)c(OC)c1,4.75
18,Cn1cccc1/C=N/N1CCN(Cc2ccc(Cl)cc2)CC1,3.9
19,COc1ccc(CNC(=O)NCc2ccc(OC)c(OC)c2)cc1OC,17.1
20,Cc1cc(N2CCN(S(=O)(=O)c3ccc(Cl)c(Cl)c3)CC2)c2ccccc2n1,4.58
21,COc1ccc(OCC(=O)NCC(c2ccc(OC)cc2)N2CCCCC2)cc1 (stereo not drawn),-1.58
22,NC(=O)COC(=O)c1ccc2c(c1)C(=O)N(Cc1ccco1)C2=O,9.91
23,Cc1ccc(S(=O)(=O)N2CCN(c3ccnc4cc(Cl)ccc34)CC2)cc1C,21.6
24,CCCn1c(=N)n(CC(O)COc2cccc(C)c2)c2ccccc21.Cl (stereo not drawn),-60
